# Measurements published in PubChem BioAssay (EPA / NIEHS).
# The source made the active and inactive calls. Rule for the calls: active = hit-call score of the fitted dose curve at least 0.9, where 1 is the maximum; inactive = score below 0.9.
# Key:
# [1] = read-out: Macrophage colony-stimulating factor (MCSF), CSF1 (gene 1435); assay: BSK_hDFCGF_MCSF: BioMAP Diversity Plus: hDFCGF Assay for Macrophage colony-stimulating factor (MCSF) Biomarker Activity (AID 2283060); conditions: primary human foreskin fibroblasts; actives raise or lower the signal
# Outline: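 fibroblasts (human foreskin, primary), 24 h post-dose; M-CSF by ELISA; bidirectional fit, DMSO = baseline.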
# [2] = BSK_hDFCGF_SRB: Viability Assessment in the BioMAP Diversity Plus: hDFCGF Assay (AID 2283061); conditions: primary human foreskin fibroblasts;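 note: cells exposed to compound for 24 h before the read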
# Outline: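 SRB-based viability read on primary human skin fibroblasts at 24 h: TCA fixation, 0.1% dye, 560 nm. Gain or loss of signal is fitted against the DMSO negative control.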
# [3] = read-out: TIMP metallopeptidase inhibitor 1 (TIMP1), TIMP1 (gene 7076); assay: BSK_hDFCGF_TIMP1: BioMAP Diversity Plus: hDFCGF Assay for TIMP metallopeptidase inhibitor 1 (TIMP1) Biomarker Activity (AID 2283062); conditions: primary human foreskin fibroblasts; actives raise or lower the signal
# Outline: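 Bidirectional curve fitting against DMSO baseline yielded this endpoint, based on ELISA detection of TIMP-1 in primary human foreskin fibroblasts exposed to compound for 24 h.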
# [4] = read-out: Monokine induced gamma interferon (MIG), CXCL9 (gene 4283); assay: BSK_hDFCGF_MIG: BioMAP Diversity Plus: hDFCGF Assay for Monokine induced gamma interferon (MIG) Biomarker Activity (AID 2283063); conditions: primary human foreskin fibroblasts; actives raise or lower the signal
# Outline: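 Endpoint derived by bidirectional fitting relative to DMSO; MIG quantified via ELISA in primary human foreskin fibroblasts harvested 24 h after dosing.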
# [5] = read-out: Matrix Metallopeptidase 1 (MMP1), MMP1 (gene 4312); assay: BSK_hDFCGF_MMP1: BioMAP Diversity Plus: hDFCGF Assay for Matrix Metallopeptidase 1 (MMP1) Biomarker Activity (AID 2283064); conditions: primary human foreskin fibroblasts; actives raise or lower the signal
# Outline: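 Primary human foreskin fibroblasts exposed to chemicals for 24 h; MMP1 measured by ELISA. Cytotoxicity tracked by SRB staining in parallel cultures; bidirectional fit relative to DMSO.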
# [6] = read-out: Vascular cell adhesion molecule 1 (VCAM1), VCAM1 (gene 7412); assay: BSK_hDFCGF_VCAM1: BioMAP Diversity Plus: hDFCGF Assay for Vascular cell adhesion molecule 1 (VCAM1) Biomarker Activity (AID 2283065); conditions: primary human foreskin fibroblasts; actives raise or lower the signal;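 for AC50: VCAM-1 protein level quantified by ELISA after 24 h chemical exposure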
# Outline: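 Measured after 24 h chemical treatment of primary human skin fibroblasts, VCAM-1 was detected by ELISA and concentration-response analysed in both directions versus DMSO vehicle.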
# [7] = read-out: Plasminogen activator inhibitor-1 (PAI1), SERPINE1 (gene 5054); assay: BSK_hDFCGF_PAI1: BioMAP Diversity Plus: hDFCGF Assay for Plasminogen activator inhibitor-1 (PAI1) Biomarker Activity (AID 2283066); conditions: primary human foreskin fibroblasts; actives raise or lower the signal
# Outline: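 PAI-1 levels, determined by ELISA, served as the endpoint in human foreskin fibroblast cultures exposed to compound for 24 h, with DMSO as baseline.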
# [8] = read-out: Intercellular Adhesion Molecule 1 (ICAM1), ICAM1 (gene 3383); assay: BSK_KF3CT_ICAM1: BioMAP Diversity Plus: KF3CT Assay for Intercellular Adhesion Molecule 1 (ICAM1) Biomarker Activity (AID 2283067); conditions: primary human keratinocytes with fibroblasts; actives raise or lower the signal
# Outline: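 Bidirectional curve fitting against a DMSO baseline was applied to ICAM-1 ELISA signal from primary human skin co-cultures harvested 24 h after treatment, with SRB staining of parallel wells for overt cytotoxicity.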
# [9] = read-out: Interferon-gamma inducible Protein 10 (IP10), CXCL10 (gene 3627); assay: BSK_KF3CT_IP10: BioMAP Diversity Plus: KF3CT Assay for Interferon-gamma inducible Protein 10 (IP10) Biomarker Activity (AID 2283068); conditions: primary human keratinocytes with fibroblasts; actives raise or lower the signal
# Outline: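 Human keratinocyte plus foreskin fibroblast primary co-culture exposed to test chemical for 24 h; IP-10 measured by ELISA. Concentration-response fitted bidirectionally against DMSO control as baseline.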
# [10] = BSK_KF3CT_SRB: Viability Assessment in the BioMAP Diversity Plus: KF3CT Assay (AID 2283069); conditions: primary human keratinocytes with fibroblasts;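 note: total protein by sulforhodamine B staining as a cytotoxicity measure; read 24 h after compound addition; fitted for both signal gain and loss against DMSO baseline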
# Outline: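 Human keratinocyte and foreskin fibroblast co-culture exposed to chemical for 24 h. Total protein measured in parallel cultures by 0.1% sulforhodamine B staining after 10% TCA fixation, read at 560 nm; bidirectional fit relative to DMSO.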
# [11] = read-out: Interleukin-1 alpha (IL1a), IL1A (gene 3552); assay: BSK_KF3CT_IL1a: BioMAP Diversity Plus: KF3CT Assay for Interleukin-1 alpha (IL1a) Biomarker Activity (AID 2283070); conditions: primary human keratinocytes with fibroblasts; actives raise or lower the signal
# Outline: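 Primary human keratinocyte plus foreskin fibroblast co-culture, dosed and measured at 24 h in 96-well plates. IL-1a level quantified by ELISA; bidirectional fit relative to DMSO.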
# [12] = read-out: TIMP metallopeptidase inhibitor 2 (TIMP2), TIMP2 (gene 7077); assay: BSK_KF3CT_TIMP2: BioMAP Diversity Plus: KF3CT Assay for TIMP metallopeptidase inhibitor 2 (TIMP2) Biomarker Activity (AID 2283071); conditions: primary human keratinocytes with fibroblasts; actives raise or lower the signal
# Outline: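 Keratinocyte–fibroblast co-culture, 24 h exposure; TIMP-2 ELISA, DMSO-normalised bidirectional fit. Parallel SRB (0.1%, TCA-fixed, 560 nm) total-protein staining gauges cytotoxicity.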
# [13] = read-out: Transforming growth factor beta 1 (TGFb1), TGFB1 (gene 7040); assay: BSK_KF3CT_TGFb1: BioMAP Diversity Plus: KF3CT Assay for Transforming growth factor beta 1 (TGFb1) Biomarker Activity (AID 2283072); conditions: primary human keratinocytes with fibroblasts; actives raise or lower the signal
# Outline: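 Signal changes in either direction, relative to DMSO, define activity here. TGF-b1 is read by ELISA from a human keratinocyte-fibroblast co-culture 24 h post-dose.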
# [14] = read-out: C-C motif chemokine 2 (Homo sapiens) (UniProt P13500); assay: BSK_KF3CT_MCP1: BioMAP Diversity Plus: KF3CT Assay for Monocyte Chemoattractant Protein 1 (MCP1/CCL2) Biomarker Activity (AID 2283073); conditions: primary human keratinocytes with fibroblasts; actives raise or lower the signal
# Outline: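 Biomarker MCP-1 is measured by ELISA in primary human keratinocytes co-cultured with foreskin fibroblasts, 24 h after chemical treatment; DMSO serves as the negative control and activity baseline.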
# [15] = read-out: Matrix Metallopeptidase 9 (MMP9), MMP9 (gene 4318); assay: BSK_KF3CT_MMP9: BioMAP Diversity Plus: KF3CT Assay for Matrix Metallopeptidase 9 (MMP9) Biomarker Activity (AID 2283074); conditions: primary human keratinocytes with fibroblasts; actives raise or lower the signal;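 for AC50: MMP9 protein level quantified by ELISA in the co-culture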
# Outline: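 Human keratinocyte and foreskin fibroblast co-culture exposed to chemicals for 24 h; MMP9 biomarker measured by ELISA, bidirectional fitting relative to DMSO; cytotoxicity tracked by SRB total protein staining in parallel cultures.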
# [16] = read-out: urokinase plasminogen activator (uPA), PLAU (gene 5328); assay: BSK_KF3CT_uPA: BioMAP Diversity Plus: KF3CT Assay for urokinase plasminogen activator (uPA) Biomarker Activity (AID 2283075); conditions: primary human keratinocytes with fibroblasts; actives raise or lower the signal
# Outline: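 Primary human keratinocyte/foreskin fibroblast co-culture exposed to chemical; uPA measured by ELISA at 24 h. Bidirectional fit versus DMSO, with parallel SRB total-protein staining for cytotoxicity.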
# [17] = read-out: E-selectin (Homo sapiens) (UniProt P16581); assay: BSK_LPS_Eselectin: BioMAP Diversity Plus: LPS Assay for Eselectin Biomarker Activity (AID 2283077); conditions: primary human HUVEC with PBMC; actives raise or lower the signal
# Outline: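 Dose chemical onto LPS-driven HUVEC/PBMC co-culture; after 24 h, run ELISA for E-selectin; fit up- and down-going responses relative to DMSO control.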
# [18] = read-out: Interleukin-8 (IL8), CXCL8 (gene 3576); assay: BSK_LPS_IL8: BioMAP Diversity Plus: LPS Assay for Interleukin-8 (IL8) Biomarker Activity (AID 2283078); conditions: primary human HUVEC with PBMC; actives raise or lower the signal
# Outline: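 In this LPS system, chemical-treated human umbilical vein endothelium/PBMC co-cultures were harvested at 24 h for IL-8 ELISA.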
# [19] = BSK_LPS_SRB: Viability Assessment in the BioMAP Diversity Plus: LPS Assay (AID 2283079); conditions: primary human HUVEC with PBMC;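 note: total protein by sulforhodamine B absorbance as a cytotoxicity measure; measured one day after compound addition; fitted in both directions against DMSO so loss or gain of signal counts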
# Outline: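 Cytotoxicity endpoint in human endothelial–PBMC co-culture: 24 h exposure, then SRB (0.1%) staining, 560 nm read.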
# CD40, CD40 (gene 958) = assay: BSK_LPS_CD40: BioMAP Diversity Plus: LPS Assay for CD40 Biomarker Activity (AID 2283076); conditions: primary human HUVEC with PBMC; actives raise or lower the signal
# Outline: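 Using a multiplexed primary human co-culture (umbilical vein endothelium plus PBMC), CD40 was read by ELISA 24 h after dosing, with cytotoxicity tracked by sulforhodamine B staining of parallel cultures and activity fitted bidirectionally versus DMSO.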
# Chain of E-selectin (Homo sapiens) (P16581 whole entry, looked up): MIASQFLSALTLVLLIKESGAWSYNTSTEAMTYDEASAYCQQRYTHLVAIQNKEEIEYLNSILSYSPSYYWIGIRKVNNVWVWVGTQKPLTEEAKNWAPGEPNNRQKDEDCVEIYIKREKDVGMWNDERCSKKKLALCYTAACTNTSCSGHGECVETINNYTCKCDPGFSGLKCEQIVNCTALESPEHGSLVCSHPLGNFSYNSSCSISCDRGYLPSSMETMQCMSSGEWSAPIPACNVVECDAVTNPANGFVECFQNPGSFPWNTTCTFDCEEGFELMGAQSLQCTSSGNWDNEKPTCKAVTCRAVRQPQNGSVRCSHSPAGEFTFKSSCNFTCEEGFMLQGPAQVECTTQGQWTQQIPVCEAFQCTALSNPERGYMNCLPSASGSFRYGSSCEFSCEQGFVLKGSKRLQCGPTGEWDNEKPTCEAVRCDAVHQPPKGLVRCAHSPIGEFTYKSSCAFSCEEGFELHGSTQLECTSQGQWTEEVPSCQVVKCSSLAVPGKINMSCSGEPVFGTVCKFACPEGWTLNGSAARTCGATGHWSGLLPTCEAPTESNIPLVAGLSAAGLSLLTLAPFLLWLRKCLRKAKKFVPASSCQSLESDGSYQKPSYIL
structure (smiles),measurement,setting,value
CC1=CC=C(C(C)C)CC1,outcome,[1],inactive
same,outcome,[2],inactive
same,outcome,[3],inactive
same,outcome,[4],inactive
same,outcome,[5],inactive
same,outcome,[6],inactive
same,outcome,[7],inactive
same,outcome,[8],inactive
same,outcome,[9],inactive
same,outcome,[10],inactive
same,outcome,[11],inactive
same,outcome,[12],inactive
same,outcome,[13],inactive
same,outcome,[14],inactive
same,outcome,[15],inactive
same,outcome,[16],inactive
same,outcome,[17],inactive
same,outcome,[18],inactive
same,outcome,[19],inactive
CCc1cccc(C)c1N(C(=O)CS(=O)(=O)O)C(C)COC (stereo unspecified),outcome,[1],inactive
same,outcome,[2],inactive
same,outcome,[3],inactive
same,outcome,[4],inactive
same,outcome,[5],inactive
same,outcome,[6],inactive
same,outcome,[7],inactive
same,outcome,[8],inactive
same,outcome,[9],inactive
same,outcome,[10],inactive
same,outcome,[11],inactive
same,outcome,[12],inactive
same,outcome,[13],inactive
same,outcome,[14],inactive
same,outcome,[15],inactive
same,outcome,[16],inactive
same,outcome,"CD40, CD40 (gene 958)",inactive
same,outcome,[17],inactive
same,outcome,[18],inactive
same,outcome,[19],inactive
CC1(C)CC(O)CC(C)(C)N1[O],outcome,[1],inactive
same,outcome,[2],inactive
same,outcome,[3],inactive
same,outcome,[4],inactive
same,outcome,[5],inactive
same,outcome,[6],inactive
same,outcome,[7],inactive
same,outcome,[8],inactive
same,outcome,[9],inactive
same,outcome,[10],inactive
same,outcome,[11],inactive
same,outcome,[12],inactive
same,outcome,[13],inactive
same,outcome,[14],inactive
same,outcome,[15],inactive
same,outcome,[16],inactive
same,outcome,[17],inactive
same,outcome,[18],inactive
same,outcome,[19],inactive
CC(Cl)COP(=O)(OCC(C)Cl)OCC(C)Cl (stereo unspecified),outcome,[1],inactive
same,outcome,[2],inactive
same,outcome,[3],inactive
same,outcome,[4],inactive
same,outcome,[5],inactive
same,outcome,[6],inactive
same,outcome,[7],inactive
same,outcome,[8],inactive
same,outcome,[9],inactive
same,outcome,[10],inactive
same,outcome,[11],inactive
same,outcome,[12],inactive
same,outcome,[13],inactive
same,outcome,[14],inactive
same,outcome,[15],inactive
same,outcome,[16],inactive
same,outcome,"CD40, CD40 (gene 958)",inactive
same,outcome,[17],inactive
same,outcome,[18],inactive
same,outcome,[19],inactive
CCOC(=O)C1=NN(c2ccc(Cl)cc2Cl)C(C)(C(=O)OCC)C1 (stereo unspecified),outcome,[1],inactive
same,outcome,[2],inactive
same,outcome,[3],inactive
same,outcome,[4],inactive
same,outcome,[5],inactive
same,outcome,[6],inactive
same,outcome,[7],inactive
same,outcome,[8],inactive
same,outcome,[9],inactive
same,outcome,[10],inactive
same,outcome,[11],inactive
same,outcome,[12],inactive
same,outcome,[13],inactive
same,outcome,[14],inactive
same,outcome,[15],inactive
same,outcome,[16],inactive
same,outcome,[17],inactive
same,outcome,[18],inactive
same,outcome,[19],inactive
C=CC(=O)OCC(C)OCC(C)OCC(C)OC(=O)C=C (stereo unspecified),AC50,[1],20 µM (active)
same,AC50,[2],6.59 µM (active)
same,AC50,[3],11 µM (active)
same,AC50,[4],11.3 µM (active)
same,AC50,[5],27.5 µM (active)
same,AC50,[6],8.28 µM (active)
same,AC50,[7],6.86 µM (active)
same,AC50,[8],18.1 µM (active)
same,AC50,[9],28.1 µM (active)
same,AC50,[10],31.9 µM (active)
same,AC50,[11],20 µM (active)
same,outcome,[12],inactive
same,outcome,[13],inactive
same,AC50,[14],10.4 µM (active)
same,AC50,[15],14.7 µM (active)
same,AC50,[16],20 µM (active)
same,AC50,[17],9.34 µM (active)
same,AC50,[18],11.9 µM (active)
same,AC50,[19],22.9 µM (active)
CCCCCCCO,outcome,[1],inactive
same,outcome,[2],inactive
same,outcome,[3],inactive
same,outcome,[4],inactive
same,outcome,[5],inactive
same,outcome,[6],inactive
same,outcome,[7],inactive
same,outcome,[8],inactive
same,outcome,[9],inactive
same,outcome,[10],inactive
same,outcome,[11],inactive
same,outcome,[12],inactive
same,outcome,[13],inactive
same,outcome,[14],inactive
same,outcome,[15],inactive
same,outcome,[16],inactive
same,outcome,"CD40, CD40 (gene 958)",inactive
same,outcome,[17],inactive
same,outcome,[18],inactive
same,outcome,[19],inactive
